Laboratory results: PubChem BioAssay (NCATS)
Records with an inconclusive call do not appear. Values without a mark were called inactive. The call rests on the fitted dose curve; in most records, active means well fitted activation curve with a large enough effect; inconclusive means small, poorly fitted or top-dose-only effect; inactive means flat fitted curve, though single readings scatter. Where a SMILES comes first, the peptide text is derived from it. The star is where a group is joined. AMC = Cc1cc(=O)oc2cc(N*)ccc12; Cbz = O=C(OCc1ccccc1)*

Experiment: Primary redox qHTS assay for identification of artifact compounds. (AID 1845223)
Conditions: Amplex Red/HRP redox cycling with DTT, fluorescence; series mostly up to 53.8 µM; redox activity (% of DA3003): at the top concentration
Text: PI: Alexander Tropsha Ph.D.
UNC Eshelman School of Pharmacy
University of North Carolina, Chapel Hill, North Carolina
Hits from high-throughput screening (HTS) of chemical libraries are often false positives due to their interference with the assay detection technology. In response to this problem, we generated the largest publicly available library of chemical liabilities and developed a free webtool to predict HTS artifacts, both of which are described herein. More specifically, we generated, curated, and integrated HTS datasets for thiol reactivity, redox activity, and luciferase (firefly and nano) activity. Using these curated datasets, we developed and validated several Quantitative Structure-Interference Relationship (QSIR) models to predict nuisance behavior. […] These models were employed for virtual profiling of the National Center for Advancing Translational Science's (NCATS) in-house library, and 256 compounds for each assay were selected for the experimental validation of nuisance behavior. The BA for these external predictions ranged from 58 to 78% for compounds within the applicability domains of the models. […] The models developed in this study, along with aggregation models previously developed by our group (SCAM Detective) were implemented in "Liability Predictor," an online tool which may be used as part of chemical library design or for triaging HTS hits. Both the models and the curated datasets are publicly available at https://liability.mml.unc.edu/.
SEQUENCE No. (e.g., 1, 2, 3, etc.); […] (e.g., Cells, Incubation, Reagent, etc.); VALUE; DESCRIPTION.
1; Reagent; 3 uL; Amplex Red and HRP mixture.
2; Compounds and control; 16 nL; Kalypsis pin tool (Wako USA) equipped with a 1536-well pin head. […]
6; Detection; Fluorescence, ViewLux microplate reader, 525 nm excitation, 598 nm emission.
NOTES (numbers refer to Sequence numbers above)
1. 3 uL of a mixture containing Amplex Red (25 uM final concentration) and horseradish peroxidase (HRP; 250 mU/mL final concentration) in assay buffer (HBSS) was dispensed into all wells of a 1536-well assay plate (solid-bottom black plate; Greiner Bio One, Monroe, NC).
2. A Wako Pin-tool (Wako Automation, Richmond, VA) was used to transfer 16 nL of compounds (consisting of 7-plates in qHTS format, final concentration range 18.3 nM to 114 uM) or control DA3003 (final concentration range 1.22 nM to 40 uM).
3. 15 min. incubation at room temperature protected from light.
4. 1 uL of DTT (prepared fresh; final concentration 250 uM) was dispensed for a final assay volume of 4 uL.
5. Plates were centrifuged (121xg, 15 seconds) and incubated for 30 minutes at room temperature protected from light.
6. Samples were read for fluorescence (Ex/Em = 525(20)/598(25) nm) on a ViewLux CCD imager (PerkinElmer). Data were normalized to DMSO (0% activity) and DA3003 (10 uM final concentration; 100% activity) and the resulting percent inhibition data were fitted to a 4-parameter Hill equation using NCATS in-house software.

**Q.** For `CC1=C2CC(=O)C(C)CC/C=C(\C)CC2(O)OC1=O` (stereo not given), which “redox activity (% of DA3003)” value is on record?
**A.** -6.55%

**Q.** For `C=C1C[C@]23C[C@@]1(O)CC[C@H]2[C@@]12C=C[C@H](O)[C@@](C)(C(=O)O1)[C@H]2[C@@H]3C(=O)O`, which “redox activity (% of DA3003)” value is on record?
**A.** -11.3%

**Q.** For `CC1=CC(=O)CC(C)(C)C1/C=C/C(C)OC1OC(COC2OCC(O)C(O)C2O)C(O)C(O)C1O` (stereo not given), which “redox activity (% of DA3003)” value is on record?
**A.** -2.34% [at 25.6 µM]

**Q.** With `C=C(C)[C@@]1(O)C[C@@]2(C)C(=CC1=O)CC[C@@H](O)[C@@H]2C` as the compound, how does the “redox activity (% of DA3003)” value read?
**A.** -16.6%

**Q.** For `C=C[C@H]1[C@H](O[C@@H]2O[C@H](CO)[C@@H](O)[C@H](O)[C@H]2O)OC=C(C(=O)OC)[C@H]1CC=O`, which “redox activity (% of DA3003)” value is on record?
**A.** -14.5%

**Q.** For `N#CN1CCC[C@@H](n2nc(-c3ccc(Oc4ccc(F)cc4F)cc3)c(C(N)=O)c2N)C1`, which “redox activity (% of DA3003)” value is on record?
**A.** 13.8%

**Q.** Which “redox activity (% of DA3003)” value does the source give for `O=C(O)[C@H](Cc1ccccc1)Oc1ccc(-c2ccccc2)cc1` here?
**A.** 14.1%

**Q.** Which “redox activity (% of DA3003)” value does the source give for `OC[C@@]1(O)CO[C@H](OC[C@H]2O[C@@H](OC(CCCCc3ccc(O)cc3)CCc3ccc(O)cc3)[C@H](O[C@H]3OC[C@](O)(CO)[C@H]3O)[C@@H](O)[C@@H]2O)[C@@H]1O` (stereo not given in full) here?
**A.** 11.1% [at 25.6 µM]

**Q.** With `C=C(C)[C@@H]1CC[C@]2(C(=O)O)CC[C@]3(C)[C@H](CCC4[C@@]5(C)CCC(=O)C(C)(C)C5C(O)C[C@]43C)C12` (stereo not given in full) as the compound, how does the “redox activity (% of DA3003)” value read?
**A.** 14.7% [at 25.6 µM]

**Q.** For `C[C@@H]1[C@H]2[C@H](O[C@@H]3O[C@H](CO)[C@@H](O)[C@H](O)[C@H]3O)OC=C(C(=O)O)[C@H]2C[C@@H]1OC(=O)/C=C/c1ccc(O)cc1`, which “redox activity (% of DA3003)” value is on record?
**A.** -9.22% [at 25.6 µM]

**Q.** Which “redox activity (% of DA3003)” value does the source give for `Nc1nc2c(nc(Sc3ccc(Cl)cc3)n2[C@@H]2O[C@@H]3COP(=O)(O)O[C@H]3[C@H]2O)c(=O)[nH]1` here?
**A.** 5.6%

**Q.** For `Nc1ncnc2c1C(=O)N(c1ccc(C3CCC(CC(=O)O)CC3)cc1)CCO2` (stereo not given), which “redox activity (% of DA3003)” value is on record?
**A.** -6.08%

**Q.** Which “redox activity (% of DA3003)” value does the source give for `C=C1C[C@]23C[C@H]1CC[C@H]2[C@]1(C)CC[C@H](O)[C@@](C)(C(=O)O)[C@H]1[C@@H]3C(=O)O` here?
**A.** 19.7%

**Q.** For `COC(=O)C1(C)CCCC2(C)c3ccc(C(C)C)cc3C(O)C(O)C12` (stereo not given), which “redox activity (% of DA3003)” value is on record?
**A.** 10.8%

**Q.** With `CC(=O)O[C@@H]1CC2C(C)(C)C(=O)C=C[C@]2(C)C2CC[C@]3(C)C(=CC(=O)[C@@H]3c3ccoc3)[C@@]21C` (stereo not given in full) as the compound, how does the “redox activity (% of DA3003)” value read?
**A.** -2.46% [at 25.6 µM]

**Q.** For `Cc1cc(CNC(=O)c2cc(C(=O)NCc3ccc(F)c(C)c3)ncn2)ccc1F`, which “redox activity (% of DA3003)” value is on record?
**A.** -0.996%

**Q.** With `CC(=O)C1CCC(=O)N1Cc1ccccc1` (stereo not given) as the compound, how does the “redox activity (% of DA3003)” value read?
**A.** -6.67%

**Q.** Which “redox activity (% of DA3003)” value does the source give for `NCCCCN(Cc1nc2ccccc2[nH]1)[C@H]1CCCc2cccnc21` here?
**A.** -0.126% [at 25.6 µM]

**Q.** With `O=C(O)CCc1ccc(NCc2cccc3c2CCCN3CCOc2ccccc2)cc1F` as the compound, how does the “redox activity (% of DA3003)” value read?
**A.** 13.5%

**Q.** For `O=C(O)C[C@H]1CCC(=O)[C@@H]1C/C=C\CCO`, which “redox activity (% of DA3003)” value is on record?
**A.** -7.87%

**Q.** With `C=C(C(=O)O)[C@@H]1CC[C@@]2(C)CCC[C@@](C)(O)[C@@H]2C1` as the compound, how does the “redox activity (% of DA3003)” value read?
**A.** -14.8%

**Q.** Which “redox activity (% of DA3003)” value does the source give for `CC1C2=CC(=O)OC2(O)CC2C1C(O)CC1C(C)(CO)CCCC21C` (stereo not given) here?
**A.** -12.3%

**Q.** With `CC[C@H]1OC(=O)[C@H](C)[C@@H](O[C@H]2C[C@@](C)(OC)[C@@H](O)[C@H](C)O2)C(C)[C@@H](O[C@@H]2O[C@H](C)C[C@H](N(C)C)[C@H]2O)[C@](C)(O)C[C@@H](C)CN(C)[C@H](C)[C@@H](O)[C@]1(C)O` (stereo not given in full) as the compound, how does the “redox activity (% of DA3003)” value read?
**A.** 2.95%

**Q.** For `CC(=O)OC1CC2C(C)(C)C(=O)C=CC2(C)C2CC(=O)C3=C(CCC3C3=CC(O)OC3=O)C12C` (stereo not given), which “redox activity (% of DA3003)” value is on record?
**A.** 19.9% [at 25.6 µM]

**Q.** Which redox activity (% of DA3003) does the source give for `CC(=O)OCC1OC(OC2COC(OC3COC(OC4C(OC5C(CO)OC(OC6CCC7(C)C(CCC8(C)C7CC=C7C9CC(C)(C)CCC9(C(=O)OC9OC(CO)C(O)C(O)C9OC9OCC(OC%10OCC(O)(CO)C%10O)C(O)C9O)C(O)CC78C)C6(C)C)C(O)C5O)OCC(O)C4O)C(O)C3O)C(O)C2O)C(OC(=O)/C=C/c2ccccc2)C(O)C1OC(C)=O` (stereo not given) here?
**A.** -4.05% [at 6.41 µM]

**Q.** Which “redox activity (% of DA3003)” value does the source give for `O=C1NC(=O)/C(=C/c2cccc(C(F)(F)F)c2)S1` here?
**A.** 19.6%

**Q.** For `CC/C=C\[C@H](O)[C@H](O)C1=C(C)C(=O)[C@]2(O1)C(=O)N[C@@](O)(C(=O)c1ccccc1)[C@@H]2O`, which “redox activity (% of DA3003)” value is on record?
**A.** 1.96% [at 25.6 µM]

**Q.** With `CN1CCN(C2=Nc3ccccc3Nc3ccc(O)cc32)CC1` as the compound, how does the “redox activity (% of DA3003)” value read?
**A.** -7.03%

**Q.** For `Cc1cc(=O)oc2cc(NC(=O)[C@H](CCC(=O)O)NC(=O)[C@H](CC(C)C)NC(=O)[C@H](CC(C)C)NC(=O)OCc3ccccc3)ccc12` (Cbz-Leu-Leu-Glu-{AMC}), which “redox activity (% of DA3003)” value is on record?
**A.** 4.16%

**Q.** Which “redox activity (% of DA3003)” value does the source give for `Cc1cccc(-c2nn3c(c2-c2ccnc4ccc(C(N)=O)cc24)CCC3)n1` here?
**A.** 1.21%

**Q.** With `Cc1cn2cc(CC(=O)N3CCC4(CC3)CN(Cc3ccc(-n5nccn5)cc3Cl)C4)nc2s1` as the compound, how does the “redox activity (% of DA3003)” value read?
**A.** -1.02%

**Q.** With `COC(=O)C[C@H]1C(C)(C)[C@H](OC(=O)C(C)C)C2CC3=C4CC(=O)O[C@@H](c5ccoc5)[C@]4(C)CCC3[C@@]1(C)C2=O` (stereo not given in full) as the compound, how does the “redox activity (% of DA3003)” value read?
**A.** -0.193% [at 25.6 µM]

**Q.** Which “redox activity (% of DA3003)” value does the source give for `COc1ccc(S(=O)(=O)Nc2nc(-c3cccc([N+](=O)[O-])c3)cs2)cc1OC` here?
**A.** 14%

**Q.** With `CC1CCC23COC(=O)C2=CC(O)CC3C1(C)CCc1ccoc1` (stereo not given) as the compound, how does the “redox activity (% of DA3003)” value read?
**A.** -1.93%

**Q.** Which “redox activity (% of DA3003)” value does the source give for `Cc1sc(C)c(C(=O)NC2(c3ccc(C(=O)O)cc3)CC2)c1Cc1ccc(C(F)(F)F)cc1` here?
**A.** 3.7%

**Q.** Which “redox activity (% of DA3003)” value does the source give for `CC(C)=CCc1c(O)cc2oc3cc(C)cc(O)c3c2c1C` here?
**A.** -5.21%

**Q.** For `C/C(=C/CO)CC[C@H]1[C@]2(C)C[C@H](O)CC(C)(C)[C@H]2CC[C@]1(C)O`, which “redox activity (% of DA3003)” value is on record?
**A.** -15.7%

**Q.** Which “redox activity (% of DA3003)” value does the source give for `CC(=O)O[C@H]1C[C@@H](O)C(C)(C)C2C[C@@H](OC(C)=O)[C@]3(C)C(CC[C@@]4(C)[C@H](c5ccoc5)OC(=O)[C@H]5O[C@]543)[C@]21C` (stereo not given in full) here?
**A.** 7.71% [at 25.6 µM]

**Q.** Which “redox activity (% of DA3003)” value does the source give for `COc1c2c(c(C)c3c1C(=O)OC3)OC1(C)CC(O)C34OC(O)(CCC3(C)C1C2)OC4(C)C` (stereo not given) here?
**A.** -12.4% [at 25.6 µM]

**Q.** Which “redox activity (% of DA3003)” value does the source give for `C=C(C)C1Cc2c(ccc3c2OCC(c2ccc(O)cc2O)C3)O1` (stereo not given) here?
**A.** 19.5%
